A selection: hits, their analogues and other compounds. The true share with any hit is near 21%.
AMA1-RON2 inh: inhibitors of Plasmodium falciparum AMA1-RON2 interaction. 0.2% of 360,000 active. Potency, µM (titrated, usually from 58.2 µM), without a hit: top-dose activity change, negative = inhibition, hits mostly inhibitors. AlphaScreen AMA1-biotinylated RON2 peptide binding. AID 720542;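 also: potency is read from the fitted curve at half-maximal effect; 0% = vehicle wells and -100% = peptide control; nearly all actives have a fitted effect of over 45% in size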
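AMA1 (3D7) with his tag at 25 nM final met compounds first, then biotinylated RON2 peptide at 25 nM; detection used donor plus acceptor beads, 10 µg/mL apiece, read by AlphaScreen after 30 min at room temperature.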
Pf growth 48h: inhibits P. falciparum growth in the first generation, 48 h; Potency, µM (titrated, usually from 28.7 µM), for the others: top-dose activity change, negative = inhibition, hits mostly inhibitors; 5.9% of 310,000 active; P. falciparum luciferase growth in erythrocytes, 48 h; also: potency is read from the fitted curve at half-maximal effect; % is scaled to controls: 0 for no effect and ±100 for the full control effect
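Here the parasites carry a stable luciferase gene and grow inside erythrocytes in Albumax-based RPMI medium with compound for one erythrocytic cycle. Activity is scored as loss of luminescent signal.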
Cycloheximide cs: counter-screen for Shiga toxin inhibitors: cycloheximide protein synthesis inhibition | cell reporter, cycloheximide protein synthesis inhibition counterscreen | 12% of 300,000 active | max response, % | AID 2314; in the data active = max response mostly above about 13%, no sharp cut-off; inactive = mostly below about 14%; also: read at 38.3 µM for the half of the compounds with a filed dose; 0% is about no effect
Shiga inhibitor: blocks Shiga toxin action in Vero cells; Vero cells, Shiga toxin protein synthesis inhibition reporter; inhibition, % at 38.7 µM; 9.2% of 290,000 active; in the data active = inhibition mostly above about 28%, no sharp cut-off; inactive = mostly below about 43%; also: 0% is about no effect
HCV inh: blocks hepatitis C virus | Huh7.5.1 HCVcc-Cre infection, luciferase reporter, 44 h | Potency, µM (top dose mostly 41.8 µM), for the others: at the top dose activity change, negative = inhibition, most hits filed as inhibitors | 3.4% of 340,000 active | AID 651820; also: potency is read from the fitted curve at half-maximal effect; % is scaled to controls: 0 for no effect and ±100 for the full control effect
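Compounds are dispensed onto cells plated 4 h earlier at 1,000 per well, with HCVcc-Cre virus (about 0.5 moi) added next. Following 44 h of culture, luminescent signal is measured for 15 sec after 15 min with substrate at room temperature.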
Pf growth 96h: P. falciparum growth inhibition at 96 hour, primary screen for plastid delayed-death inhibitors | P. falciparum luciferase reporter growth, 96 h | Potency, µM (titrated, usually from 28.7 µM), without a hit: top-dose activity change, negative = inhibition, usual class: inhibitors | 6.9% of 320,000 active | AID 504834; also: potency is read from the fitted curve at half-maximal effect; % is scaled to controls: 0 for no effect and ±100 for the full control effect
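Parasite growth measured via integrated firefly luciferase reporter in P. falciparum. Infected erythrocytes at 2% hematocrit, 0.05% parasitemia final were treated 96 hours at 37 C under 5% CO2, and luminescence was read.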
The depositor's hits bear a star; ? = inconclusive; . = not tested or not shown; [ ] = another dose, or the depositor's remark. Unless noted, calls follow the shape of the dose curve; as a rule, active = well fitted curve in the direction sought with a large enough effect; inconclusive = small, poorly fitted or top-dose-only effect, or another doubt; inactive = no such curve, though single readings can be large; an effect the other way counts as inactive or inconclusive.

SMILES	AMA1-RON2 inh	Pf growth 48h	Cycloheximide cs	Shiga inhibitor	HCV inh	Pf growth 96h
Cc1cc(C)n(-c2n[nH]c(C)c2[N+](=O)[O-])n1	-0.7%	17.5%	-2.8	-1.4	11.2%	32.2%
C=C1CCN(C(Cc2ccccc2)C(=O)NC2CCN(Cc3ccccc3)CC2)S(=O)(=O)c2ccccc21 (stereo unspecified)	.	.	2.4	-5.0	.	.
CC(C)(C)c1cc(-c2n[nH]c(=S)n2-c2ccccc2F)n[nH]1	77.5%	25.7%	40.3*	73.9*	-10.9%	14.5%
CCCNC(=O)c1ccccc1NC(=O)C1=CSCCO1	-19.6%	5.1%	3.7	-1.7	-11.9%	14.7µM*
CC(C)n1cnnc1SCC(=O)NC(=O)c1ccccc1	1.1%	7.0%	.	.	8.7%	12.1%
Cc1c(OC(=O)N(C)C)ccc2c1O/C(=C\c1ccco1)C2=O	-5.6%	32.7%	47.4*	90.8*	-28.8%	33.8%
N/C(=N\N=C/c1ccc(F)cc1)N/N=C\c1ccc(F)cc1	29.9%	0.738µM*	11.1*	21.9	-21.4%	?
C[C@H]1COC2=C1C(=O)C(=O)c1c2ccc2c1CCCC2(C)C	28.2µM*	?	25.7*	58.9*	?	?
C=CCNc1nc(S(=O)Cc2ccc(C)cc2)nc2c1CCCC2 (stereo unspecified)	-12.2%	286.2%	2.0	-3.2	4.3%	?
Cc1cc(C)nc(CCNC(=O)c2cc(COc3ccccc3)on2)n1	7.7%	-11.7%	35.7*	55.7*	6.6%	?
COc1cc(S(=O)(=O)N2CCOCC2)ccc1NC(=O)CN1c2cccc3cccc(c23)S1(=O)=O	-8.3%	-16.3%	-5.1	-13.1	?	?
O=C(c1cccnc1)N1C2CCC1CC(O)(c1ccc(F)cc1)C2 (stereo unspecified)	14.7%	-2.2%	-1.0	-2.1	20.1%	69.9%
S=C(NCCc1ccccc1)N/N=C/C1CCCCC1	.	10.5%	15.4*	19.2	.	?
Cc1nn(CCCC(=O)NCCCN2CCN(C)CC2)c(=O)c2c1sc1ccccc12	12.0%	-2.6%	-2.3	-2.6	-9.4%	0.0%
CCOC(=O)c1cccc(Nc2ncnc3ccccc23)c1	2.4%	?	25.4*	32.2*	?	-42.2%
CC[C@]1(C(=O)OC)[C@H]2C(=O)N(C)C(=O)[C@H]2[C@H]2CN(C)C(=NC3CCCCC3)N21	-5.4%	.	.	.	-3.0%[8.37 µM]	.
CCN(CC(=O)Nc1ccccc1C(F)(F)F)CC(=O)c1[nH]c(C)c(C(C)=O)c1C	31.6%	.	.	.	.	.
CC(NCC(=O)Nc1ccccc1C(=O)NC1CC1)c1ccc(F)cc1F (stereo unspecified)	7.4%[11.6 µM]	?	.	.	-9.2%	-30.3%
C#CCOCCOCCOCCNc1nc(N2CCN(C(=O)C(Cc3cc4ccccc4[nH]3)n3cc(C(N)Cc4ccc(O)cc4)nn3)CC2)nc(N2CCN(C(=O)C(CCC(=O)O)n3cc(C(N)C(C)CC)nn3)CC2)n1 (stereo unspecified)	29.0%	?	.	.	32.4%	?
Cn1c(=O)c2c(nc(NCCCO)n2CCc2ccccc2)n(C)c1=O	6.3%	3.5%	-2.8	-8.7	11.6%	38.0%
C/C=C/C(=O)N1CC2(CC(c3cccc(NC(=O)COc4ccc(Cl)cc4)c3)=NO2)C[C@@H]1C(N)=O (stereo partly specified)	-0.7%	13.1µM*	4.0	13.9	7.3%	5.22µM*
O=C(/C=C/c1ccco1)OCC(=O)N1CCCCC1	-17.2%	.	.	.	11.6%	.
O=C(NCC(=O)N1CCN(c2ccccc2O)CC1)C1CCCCC1	2.6%	?	.	.	7.3%	?
CCCn1c(/C=N/Nc2nc3ccccc3[nH]2)nc2ccccc21	30.9%	1.85µM*	48.5*	45.5*	?	4.15µM*
CSc1ccc(Cn2c(C)c(C(=O)NCc3ccc4c(c3)OCO4)sc2=O)cc1	-11.3%	.	.	.	.	.
SMILES	AMA1-RON2 inh	Pf growth 48h	Cycloheximide cs	Shiga inhibitor	HCV inh	Pf growth 96h
CC(C)NC(=S)N/N=C/c1sc(N2CCCCC2)nc1-c1cccs1	17.7%[11.6 µM]	0.0%	8.2	-10.7	?	0.828µM*
COc1ccccc1NS(=O)(=O)c1ccc(C(=O)N2CCN(c3ccccn3)CC2)cc1	-20.0%	.	.	.	11.2µM*	.
CC(C)n1cc(CN2CCC(C(=O)Nc3cccc(-c4cscn4)c3)CC2)cn1	-1.6%	-17.4%	-4.0	2.2	?	?
CCCCCC(=O)Nc1ccc(S(=O)(=O)Nc2nccnc2OC)cc1	-0.6%	-8.5%	-1.3	-13.0	17.9%	2.33µM*
COc1cccc(N2C(=O)CN(Cc3ccc(OC)c(OC)c3)C2=S)c1	-6.8%	1.47µM*	5.1	-13.1	-20.7%	?
CCCc1nc2ccccc2c(=O)n1/N=C/c1ccccc1O	52.4%	11.7µM*	47.0*	59.0	?	.
Cc1ccc(S(=O)(=O)N2Cc3ccccc3CC2C(=O)Nc2ccc3c(c2)OCO3)cc1 (stereo unspecified)	-13.7%	-26.6%	30.4*	60.2*	?	.
O=C1C(NS(=O)(=O)c2ccc(Br)cc2)=C(N2CCCCC2)C(=O)c2ccccc21	15.8µM*	11.7µM*	-1.7	-3.7	?	9.28µM*
N#C/C(=C\c1ccc(Cl)cc1)C(=O)Nc1cccnc1	3.7%	0.0%	-0.9	-7.7	10.2%	7.7%
Cc1ccc(S(=O)(=O)NCc2ccccc2)cc1C(=O)N1CCN(S(=O)(=O)c2ccccc2)CC1	7.4%	?	.	.	-1.1%	?
CCOc1ccccc1C(=O)N/N=C/c1c[nH]c2ccccc12	24.2%	-0.3%	17.3	17.0	?	?
C/C(N)=C(/C#N)C(=O)CSc1nc2ccccc2[nH]1	-19.9%	145.7%	35.0*	66.5*	-1.9%	.
COc1ccc(C2N=C(c3ccccc3)NC(c3ccccc3)=N2)cc1	-0.3%	-18.5%	-3.0	-0.9	6.9%	35.0%
CCOC(=O)c1ncccc1NC(=O)CC(=O)Nc1cccnc1C(=O)OCC	14.1µM*	.	.	.	14.8%	.
Cc1ccc(NC(=O)c2ccc(NCCN)c([N+](=O)[O-])c2)cc1	-6.2%	?	20.0*	33.4*	-12.1%	?
COc1cccc(C2Nc3c(F)cc(Br)cc3C3C=CCC32)c1OC (stereo unspecified)	-27.2%	9.28µM*	-6.0	-18.5	-8.5%	11.7µM*
COc1ccc(N2CCc3c(C)nc4c(OC)cc(OC)cc4c32)c(OC)c1	1.2%	?	-2.0	-14.4	11.2µM*	14.7µM*
NC(=O)[C@H]1CC2(CC(c3cccc(NC(=O)COc4ccc(Cl)cc4)c3)=NO2)CN1C(=O)c1ccccc1C(=O)c1ccccc1 (stereo partly specified)	-0.1%	11.7µM*	-3.5	-5.1	?	11.7µM*
O=C(Nc1ccc(Cl)cc1F)C1CC(=O)N(Cc2ccco2)C1 (stereo unspecified)	0.0%	?	.	.	1.2%	11.4%
O=C(CN(C(=O)c1csnn1)c1ccc(Cl)cc1)NCCc1ccccc1	-4.8%	13.1µM*	-2.9	20.1	-2.5%	?
COc1cc2[nH]c(-c3cccc(F)c3)cc(=O)c2cc1OC	2.4%	?	-2.6	-14.3	-6.3%[8.37 µM]	?
Fc1cccc2sc(N3CCCC3)nc12	-7.8%	92.3%	43.0*	89.1*	-29.0%	64.3%
